Hits are enriched below; roughly 3.7% of the tested compounds scored in any of these assays.
PI5P4Ka inh: inhibitors of human PI5P4K alpha. PI5P4Kalpha enzyme, ADP-Glo luminescence, 60 min; stronger effect = lower value. max response, %. 330,000 tested, 1.2% active. P48426; active means max response of -50% or lower; inconclusive means between -30% and -50%; inactive means -30% or higher; further: value at the top dose of about 77 µM; on the % scale 0 is the no-effect control and ±100 the full control effect
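Enzyme plus substrate dispensed, test compounds pinned in, then ATP (5 microM final) added. After 60 min at RT, ADP-Glo reagent 1 for 45 min and reagent 2 for 30 min preceded luminescence imaging.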
TCR act: activates T cell receptor signaling. 330,000 tested, under 10 active. Potency, µM (doses to about 9.22 µM), for inactives: at the highest dose activation of IL-2 secretion, hits mostly activators. primary human leukocytes, anti-CD3, IL-2 HTRF, 48 h; further: % of control where 0% means no effect
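Primary human leukocytes were stimulated with a-CD3 beads plus compounds for 48 hr without co-stimulation; secreted IL-2 was quantified by HTRF using a-IL-2-K (europium cryptate) and a-IL-2-d2, excited at 320nm with acceptor emission read at 665nm.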
FEN1 inh: human FEN1 inhibition | P39748 | Recombinant FEN1 flap cleavage, fluorescence, 15 min | Potency, µM (doses to about 114 µM), without a hit: top-dose activity change, negative = inhibition, most hits filed as inhibitors | 390,000 tested, 0.35% active | AID 588795; further: potency means the concentration at half of the fitted maximal effect; on the % scale 0 is the no-effect control and ±100 the full control effect; nearly all actives have a fitted effect of over 65% in size
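Read-out was taken twice, immediately and after 15 min, following addition of 50 nM substrate to 10 nM FEN1 that had sat with test compound for 15 min at room temperature. Curves came from a four-parameter Hill model.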
WRN inhibitor: blocks human WRN helicase; Q14191; WRN helicase unwinding, fluorescent forked duplex, kinetic; Potency, µM (titrated, usually from 114 µM), for the others: at the highest dose activity change, negative = inhibition, hits mostly inhibitors; 360,000 tested, 0.46% active; AID 651768; further: potency means the concentration at half of the fitted maximal effect; on the % scale 0 is the no-effect control and ±100 the full control effect; nearly all actives have a fitted effect of over 55% in size
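Kinetic fluorescence helicase assay: unwinding of a quenched forked DNA duplex (100 nM final) with 2 mM ATP final raises red fluorescence (525/598 nm). Compounds sat 15 min at room temperature with 20 nM WRN beforehand.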
VDR inhibitor: blocks the human vitamin D receptor; P11473; VDR-SRC2-3 peptide fluorescence polarization, 2 h; Potency, µM, inactives show max response, negative = inhibition, hits mostly inhibitors; 400,000 tested, 0.93% active; further: potency means the concentration at half of the fitted maximal effect; on the % scale 0 is the no-effect control and ±100 the full control effect
Target sequence (P11473 whole entry, looked up): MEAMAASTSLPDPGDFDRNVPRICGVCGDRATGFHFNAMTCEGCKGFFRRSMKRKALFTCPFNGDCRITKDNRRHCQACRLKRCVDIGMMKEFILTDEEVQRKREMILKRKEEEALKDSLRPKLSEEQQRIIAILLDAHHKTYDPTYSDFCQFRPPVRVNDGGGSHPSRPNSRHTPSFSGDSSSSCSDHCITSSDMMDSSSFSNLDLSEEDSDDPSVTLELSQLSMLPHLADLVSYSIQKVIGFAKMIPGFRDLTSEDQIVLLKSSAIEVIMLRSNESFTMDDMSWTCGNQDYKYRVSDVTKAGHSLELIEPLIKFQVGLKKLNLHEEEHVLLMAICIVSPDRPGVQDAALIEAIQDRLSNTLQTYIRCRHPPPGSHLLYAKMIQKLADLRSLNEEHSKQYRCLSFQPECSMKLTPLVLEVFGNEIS
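Fluorescence polarization assay measuring small-molecule disruption of VDR binding to the coregulator peptide SRC2-3. Compounds were pin-transferred (23 nl) into the reagent mix and incubated 2 h at room temperature before reading.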
PLK1 PBD block: blocks phosphopeptide binding to human PLK1 polo-box domain; P53350; Plk1 PBD binding of FITC phosphopeptide, fluorescence polarization; Potency, µM, without a hit: max response, negative = inhibition, actives largely listed as inhibitors; 360,000 tested, 2.8% active; AID 720504; further: potency means the concentration at half of the fitted maximal effect; series mostly up to about 57 µM; on the % scale 0 is the no-effect control and ±100 the full control effect; nearly all actives have a fitted effect of over 65% in size
* hit, by the source's call; ? = inconclusive; · = not tested or not shown; [ ] = remark or other dose. Unless noted, the call rests on the fitted dose curve; in most records, active means well fitted curve in the direction sought with a large enough effect; inconclusive means small, poorly fitted or top-dose-only effect, or another doubt; inactive means no such curve, though single readings can be large; an effect the other way counts as inactive or inconclusive.

SMILES	PI5P4Ka inh	TCR act	FEN1 inh	WRN inhibitor	VDR inhibitor	PLK1 PBD block
Cc1ccc(C(=O)Nc2cccc([N+](=O)[O-])c2)cc1S(=O)(=O)Nc1ccc(NC(=O)c2ccccc2)cc1	-12.9	-3.8%[46.1 µM]	-4.1%	-16.9%	16.7%	4.1%
Cc1ccc(C)c2c(C)ccnc12	·	·	12.5%	·	·	·
COc1ccccc1OCCOCCN1CCCC1	0.0	4.5%	17.8%	0.2%	17.8%	3.4%
Cc1ccccc1-c1nc(Nc2ccncc2)c2ccccc2n1	·	·	·	·	2.9%	·
CCCCCC(=O)N(c1ccc(OCC)cc1)S(=O)(=O)c1ccc2c(c1)n(C)c(=O)n2C	·	·	11.3%	·	3.3%	·
CCOc1cc(Br)cc(/C=C2\SC(=Nc3ccccc3)NC2=O)c1O	-62.4*	-1.8%	-30.3%	-8.9%	?	?
COc1ccc(Cl)cc1NC(=S)NNC(=O)C1(C)CC1(Cl)Cl (centres undefined)	-51.7*	0.2%	8.8%	-2.3%	11.6%	?
CCOC(=O)C(=O)Cc1cccnn1	-23.6	4.3%	-7.8%	50.1µM*	-20.7%	?
COc1ccc(N2C(=O)CC(Sc3nccc(C)n3)C2=O)cc1 (centres undefined)	-6.3	-0.1%	2.7%	7.0%[57.1 µM]	6.7%	-6.4%
Cc1cc(C)c(C(=O)c2cccs2)c(C)c1	0.0	4.4%	14.6%	4.4%	-4.4%	0.4%
O=C(C1=C(O)C(=O)N(c2nc3ccc(Cl)cc3s2)C1c1ccco1)c1ccco1 (centres undefined)	-74.0*	4.0%	-35.6%	50.1µM*	?	21.2µM*
N#Cc1ccc(C(=O)Nc2nnc(-c3cccs3)o2)cc1	-2.4	-2.3%	3.2%	5.2%	?	26.7µM*
COc1ccc(NC2=CC(=O)CC(C)(C)C2)cc1	-3.7	-5.2%	22.3%	-3.9%	-10.4%	-8.3%
CN(C)S(=O)(=O)c1ccc2c(c1)N(CC(=O)Nc1ccc(OC(F)(F)F)cc1)C(=O)CS2	·	·	-16.8%	·	4.5%	·
OCc1cn(-c2ccccc2)nn1	14.8	3.9%	4.7%	4.1%	-0.1%	-11.2%
COc1ccccc1/C=C1/C(=O)N(c2ccccc2)N=C1C	1.7	-1.1%	?	-7.8%	?	2.67µM*
O=C(CSc1ccccc1C(=O)O)c1ccc([N+](=O)[O-])cc1	?	-5.9%	?	7.3%	?	11.9µM*
Cc1ccc(NC(=O)CN(C)C(=O)c2cccc(Br)c2)cc1	-1.4	-1.5%	4.0%	7.9%	-19.2%	29.9µM*
COc1cc(=O)[nH]c(SC(C)C(=O)Nc2nc3c(s2)CCCC3)n1 (centres undefined)	1.1	-0.9%	-25.5%	0.0%	-5.3%	-0.2%
COc1cccc(CN2Cc3cccc4c3[C@H](C=CC4)CC2=O)c1	·	·	-10.0%	·	·	·
C=CCn1c(SCC(=O)O)nnc1-c1cccc(Cl)c1	-3.1	-2.9%	36.4%	-10.4%	-13.5%	-5.6%
Cc1ccc(C)c(N2CCN(C(=O)c3cnc4c(-c5ccccc5)c(C)nn4c3C)CC2)c1	·	·	-3.3%	·	3.7%	·
O=C(NCc1ccco1)c1ccccc1Br	-3.4	-8.2%	7.9%	3.2%	?	26.7µM*
CN1CC=C2C(C#N)=C(N)C(C#N)(C#N)[C@H](c3ccoc3)[C@H]2C1	-10.8	1.3%	2.0%	-31.1%	?	15µM*
COc1ccc(CCNC(=O)CNS(=O)(=O)c2ccc(N(C)C)c([N+](=O)[O-])c2)cc1OC	6.7	7.0%	18.0%	0.9%	-19.5%	-27.7%
SMILES	PI5P4Ka inh	TCR act	FEN1 inh	WRN inhibitor	VDR inhibitor	PLK1 PBD block
CCc1ccccc1NNC(=O)c1sccc1Cl	·	·	0.3%	·	-13.8%	·
O=C(O[C@H]1[C@H](Cc2ccccc2)NS(=O)(=O)[C@H]2CC3C=C[C@]12O3)c1ccc(Br)cc1	·	·	-14.3%	·	·	·
O=S1(=O)C=CC(Nc2ccccc2)C1 (centres undefined)	-24.4	·	-2.5%	11.4%	?	26.7µM*
CCOC(=O)c1ccc(N2C(=O)c3n[nH]c(-c4ccco4)c3C2c2ccc(OCC)cc2)cc1 (centres undefined)	·	·	?	·	-4.1%	·
Cc1nnc(SCc2nc3sc(C(=O)O)c(C)c3c(=O)[nH]2)s1	-61.7*	-6.0%	?	-22.6%	1.6%	-21.3%
Nn1c(Cc2ccc(Br)cc2)n[nH]c1=S	-19.3	2.3%	15.7%	-3.9%	89.1µM*	11.9µM*
C/[N+]([O-])=C\c1cccc(OCCN2CCN(c3ncc(C(F)(F)F)cc3Cl)CC2)c1	-5.5	8.0%	-15.2%	7.2%	-3.3%	11.9µM*
CCOc1cc(/C=C(\C#N)C(=O)Nc2cccc(C(=O)O)c2)cc(Br)c1OC(=O)c1ccc(OC)cc1	?	2.0%	-28.9%	?	25.1µM*	9.47µM*
CCOC(=O)N1CCN(C(=O)COC(=O)c2ccc([N+](=O)[O-])cc2Cl)CC1	-6.2	-2.5%	-2.3%	-1.9%	2.1%	-4.5%
COc1cc(OC)cc(C(=O)O/N=C(\N)c2ccccn2)c1	0.8	13.3%	-4.9%	7.0%	-16.1%	3.1%
Cc1ccccc1Oc1cc(-n2ncc(Cl)c(Cl)c2=O)ncn1	2.4	0.1%[46.1 µM]	-1.4%	?	?	5.32µM*
O=C(Nc1cccnc1)c1cnc2ccccc2n1	-7.7	-1.8%	4.3%	0.5%	14.5%	0.0%
COC(=O)C1(C)C=C(Nc2ccc(OC)cc2)C(=O)N1c1ccc(OC)cc1 (centres undefined)	·	·	·	·	9.1%	·
COc1cccc(CNC(=O)Cn2ccc3cc(S(=O)(=O)N4CCCC4)ccc32)c1OC	7.9	-3.7%	14.0%	-6.2%	-26.5%	29.9µM*
N#CSCC(=O)c1cccc2ccccc12	-3.4	7.2%[46.1 µM]	-21.1%	?	?	10.6µM*
CCCCCCCCCCCCCCCC(=O)OCC(O)C1OC(=O)C(O)=C1O (centres undefined)	·	·	·	·	5.01µM*	·
O=C(COC(=O)c1cc(NS(=O)(=O)c2cccs2)ccc1O)Nc1ccc(F)c(F)c1F	2.5	-20.5%	-9.5%	-5.5%	6.9%	-5.6%
